For orientation: inhibition means the change of the read-out against control, counted positive when it falls.

This is an account of results in PubChem BioAssay AID425 (Sanford-Burnham Center for Chemical Genomics, 2006).

Each structure is given as a SMILES string. “And” between values parts separate entries of the source, which are not always exact repeats. Identical values can stand only once. In all, about 110,000 compounds went through this assay and about 190 (0.17%) were called active. Cut-off read from the data, not from the text of the source: active = inhibition above about 50%; inactive = the rest. Many of the other results were omitted from the sample, so actives are more common in it than they were. Potency and affinity values are given separately. More than one record can exist for a structure, and the calls need not agree.

Dual specificity protein phosphatase 6 (Rattus norvegicus), sequence (Q64346 whole entry, looked up): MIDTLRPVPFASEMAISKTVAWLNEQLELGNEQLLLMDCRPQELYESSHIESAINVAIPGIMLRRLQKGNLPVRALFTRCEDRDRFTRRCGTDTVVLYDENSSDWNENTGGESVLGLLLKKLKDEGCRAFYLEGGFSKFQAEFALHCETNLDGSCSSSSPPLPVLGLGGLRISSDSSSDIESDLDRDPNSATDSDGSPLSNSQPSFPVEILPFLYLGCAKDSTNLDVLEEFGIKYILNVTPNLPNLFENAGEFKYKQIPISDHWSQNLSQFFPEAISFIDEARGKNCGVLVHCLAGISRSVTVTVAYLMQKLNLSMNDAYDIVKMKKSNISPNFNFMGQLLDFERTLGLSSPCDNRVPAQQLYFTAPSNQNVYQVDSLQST

This assay concerns the target Dual specificity protein phosphatase 6 (Rattus norvegicus) (UniProt Q64346). Put plainly: MKP-3 phosphatase inhibitors, primary screen, biochemical, rat enzyme, in vitro (AID 425).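 Note: plate controls were vehicle for no effect and reference inhibitor for full effect.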 The following applies: recombinant MKP-3 phosphatase activity, fluorescence; at 20 µM; stronger effect = higher value.
On to `COc1cc(C=C2C(=O)c3ccccc3C2=O)cc(Br)c1OCC(=O)O`, for which the inhibition is 3.3% (inactive).

Regarding `Oc1ccc(/C=N/N=C/c2ccc(O)c(O)c2)cc1O`, the inhibition is 1.8% (inactive).

For the compound `CN(C)CCCNC(=O)c1ccc2sc3cc(=O)c(N)cc-3nc2c1`, the inhibition was 84.1% (active).

On to `Cc1ccc2c(c1)c1nc3ccccc3nc1n2CCN1CCOCC1`, for which the inhibition is 1.9% (inactive).

Consider `O=C(O)c1cc(-c2ccc(/C=C3/Sc4ccccc4C3=O)o2)ccc1O`, for which the inhibition was 84.4% (active).

Regarding `CN(C)c1ccc(C=Nc2ccc(N(C)C)cc2)cc1`, the inhibition was -3.9% (inactive).

Consider `C/C(=N\OCC(=O)N=Nc1c(O)n(CN2CCN(C)CC2)c2ccccc12)c1cccs1`, for which the inhibition is -0.1% (inactive).

`Cc1ccc(S(=O)(=O)/N=C2/C=C(Sc3nnnn3-c3ccccc3)C(=O)c3ccccc32)cc1`: the inhibition was 27.3% (inactive).

For `CC(=O)O[C@@]12CO[C@@H]1C[C@H](O)[C@@]1(C)C(=O)[C@H](O)C3=C(C)[C@@H](OC(=O)[C@H](O)[C@@H](NC(=O)OC(C)(C)C)c4ccccc4)C[C@](O)([C@@H](OC(=O)c4ccccc4)[C@H]21)C3(C)C`, the inhibition was -0.3% (inactive).

Consider `O=C(O)CCCCCN1C(=O)/C(=C2/C(=O)N(CC(=O)O)c3ccccc32)SC1=S`, for which the inhibition was 1% (inactive).

On to `CC(c1nc2ccccc2n1C)C(O)c1ccccc1` (stereo not drawn), for which the inhibition is -0.3% (inactive).

Turning to `O=C(Nc1ccccc1Cl)c1cccc(F)c1`, the inhibition is 0.5% (inactive).

Regarding `O=C(c1cc2ccccc2oc1=O)N1CCCN(C(=O)c2cc3ccccc3oc2=O)CC1`, the inhibition is 3.4% (inactive).

On to `O=C1/C(=C\c2ccco2)CC2CC1C/C(=C/c1ccco1)C2=O`, for which the inhibition was 55.6% (active).

Take `Cc1ccc(N2C(=O)NC(=O)/C(=C\c3ccc(I)o3)C2=O)cc1`: the inhibition was 5.4% (inactive).

On to `CN1C(=O)NC(=O)/C(=C/c2ccc(-c3ccc(Cl)cc3)o2)C1=O`, for which the inhibition is 39.8% (inactive).

As to `C=CCc1cccc2cc(C(=O)NCc3ccccc3)c(=O)oc12`, the inhibition is 6.2% (inactive).

Turning to `Cc1ccc(C)n1-c1ccc(CC(=O)O)cc1`, the inhibition was 25.5% (inactive).

With `COc1ccc(Cc2nnc(SCC(=O)N3CCN(c4ccccc4)CC3)o2)cc1`, the inhibition is -9.3% (inactive).

With `O=[N+]([O-])c1cccc(S(=O)(=O)Nc2ccccc2-c2ccccc2)c1`, the inhibition was -0.7% (inactive).

`O=C1NC(=Nc2ccc(Br)cc2)S/C1=C\c1ccccc1[N+](=O)[O-]`: the inhibition was 1.9% (inactive).

`COc1cc(/C=C2\NC(=S)NC2=O)ccc1OC(=O)C12CC3CC(CC(C3)C1)C2`: the inhibition is -2.6% (inactive).

Regarding `O=C1NN(c2ccccc2)C(=O)/C1=C/c1ccc([N+](=O)[O-])o1`, the inhibition was 56.6% (active).

As to `CCOC(=O)c1c2c(n(Cc3ccccc3)c1C)C(=O)C(=O)c1ccc(Br)cc1-2`, the inhibition was 34% (inactive).

As to `O=C1NC(=O)/C(=C\c2cc3c(cc2Br)OCO3)S1`, the inhibition is 1.1% (inactive).

With `COc1cc(/C=C2\NC(=S)NC2=O)c([N+](=O)[O-])cc1OC`, the inhibition is 13.3% (inactive).

On to `CCOC(=O)CCn1nnc(N)n1`, for which the inhibition is -5% (inactive).

For the compound `CSc1nc(NCCOCCO)c2sc3nc(-c4ccco4)c4c(c3c2n1)CCC4`, the inhibition was -0.3% (inactive).

For `Oc1cccc(C=Nc2ccc(Cl)c(Cl)c2)c1`, the inhibition is -1.5% (inactive).

With `c1ccc(Cn2ncc3c(N4CCN(c5ccccn5)CC4)ncnc32)cc1`, the inhibition is 6.4% (inactive).

Take `CCSc1nc(-c2cccs2)nc2c1c(=O)n(C)c(=O)n2C`: the inhibition was -4.4% (inactive).

Take `CCOC(=O)/C=C/CSc1nc2sc3c(c2c(=O)[nH]1)CCCC3`: the inhibition was 3.4% (inactive).

`Cc1ccc(OCCOc2ccc(C=O)cc2)cc1C`: the inhibition was 1.6% (inactive).

`N#Cc1c(N)nc2c(c1-c1ccc3c(c1)OCO3)CCCCC2`: the inhibition was -0.9% (inactive).

With `O=C(CCC1CCCC1)Nc1cccc(F)c1`, the inhibition was -0.4% (inactive).

On to `O=C(c1ccco1)N1CCN(S(=O)(=O)c2ccc(Br)s2)CC1`, for which the inhibition was -14.7% (inactive).

For the compound `CC(C)(C)c1cc(Br)ccc1OCC(=O)Nc1ccc2c(c1)OCCO2`, the inhibition was 6.4% (inactive).

In the case of `Cc1ccc2oc(-c3cccc(NC(=O)COc4ccccc4[N+](=O)[O-])c3C)nc2c1`, the inhibition is 0.7% (inactive).

As for `CC(=O)Nc1ccc(S(=O)(=O)/N=C2/NC(=O)CS2)cc1`, the inhibition was -0.8% (inactive).

In the case of `COc1ccc(NC(=O)c2ccco2)cc1NC(=O)c1ccco1`, the inhibition is 0.7% (inactive).

With `CC1=C/C(=N\OC2=C(O/N=C3/C=CC(=O)C(C)=C3)C(=O)c3ccccc3C2=O)C=CC1=O`, the inhibition was 42.8% (inactive).

For `O=C(CN1C(=O)/C(=C/c2ccccc2)SC1=S)Nc1cccc(C(=O)O)c1`, the inhibition was -1% (inactive).

In the case of `Cc1ccc(C)c(C(=O)COC(=O)c2ccc(Br)o2)c1`, the inhibition is -15.9% (inactive).

Regarding `Cc1c(CCC(=O)O)c(=O)oc2cc3occ(-c4ccc(F)cc4)c3cc12`, the inhibition was 8.5% (inactive).

For `CCOc1cc(C=C2C(=O)c3ccccc3C2=O)ccc1OCc1ccc(Cl)cc1Cl`, the inhibition is 2% (inactive).

`Cc1ccc(-c2csc3nnc(SCC(=O)Nc4nsc(-c5ccccc5)n4)n23)cc1`: the inhibition is -3.1% (inactive).

With `CC(C)(C)c1cnnn1-c1ccc(NC(=O)c2ccc3c(c2)OCO3)cc1`, the inhibition is -6.9% (inactive).

For the compound `O=C(Nc1ccc(-c2nc3ccccc3[nH]2)cc1)c1ccccc1`, the inhibition is -0.7% (inactive).

`Cc1cc(F)ccc1S(=O)(=O)Nc1c(C)n(C)n(-c2ccccc2)c1=O`: the inhibition is 6.3% (inactive).

As to `CCOc1ccc(N(CC(=O)NCc2ccc(Cl)cc2)S(C)(=O)=O)cc1`, the inhibition was -2.6% (inactive).

Turning to `O=C(O)c1cccc(N2C(=O)c3ccc4c5c(ccc(c35)C2=O)CC4)c1`, the inhibition is 71.8% (active).

As to `Cc1nnc(NC(=O)CSc2cn(Cc3ccccc3)c3ccccc23)s1`, the inhibition is -5.8% (inactive).

Consider `Cc1ccccc1-n1c(O)c(C=C2C=CC=N2)c(=O)[nH]c1=S`, for which the inhibition is 45.4% (inactive).

As to `Cc1ccc(NC(=O)C(=O)NCC(C)C)cc1`, the inhibition is -6.8% (inactive).

On to `CCOC(=O)c1c2c(n(C)c1CNC(C)C)C(=O)C(=O)c1ccc(Br)cc1-2`, for which the inhibition was 117% (active).

For the compound `O=C(Nc1ccc(Cl)c(Cl)c1)Nc1nnc(-c2ccccc2)s1`, the inhibition is -2.8% (inactive).

With `CCOC(=O)CNC(=O)CSc1nnc(Cn2cnc3ccccc32)n1C`, the inhibition is -4.9% (inactive).

For `Cc1ccccc1OCC(=O)Nc1cccc(NC(=O)c2ccccc2Cl)c1`, the inhibition was -2.5% (inactive).

Take `CC(=O)c1ccc(N2C(=O)c3c(Cl)c(Cl)c(Cl)c(Cl)c3C2=O)cc1`: the inhibition was 1.4% (inactive).

Regarding `Cc1ccn2c(-c3csc(Nc4cccc(O)c4)n3)c(C)nc2c1`, the inhibition was 2.7% (inactive).

Regarding `CCOc1ccc(NC(=O)CSc2nc3ccc(OC)cc3[nH]2)cc1`, the inhibition is -0.2% (inactive).

In the case of `Nc1nnc(SCc2coc(-c3ccc(Cl)cc3)n2)s1`, the inhibition is -7.1% (inactive).

Regarding `Cc1cc(C(=O)O)ccc1-n1c(C)ccc1C`, the inhibition is 55% (active) and 10.8% (inactive).
